Compounds with a hit are over-represented: about 2.4% of the library has one in this group of screens.
FEN1 inh-1 – blocks human flap endonuclease 1; P39748; Recombinant FEN1 flap cleavage, fluorescence, 15 min; Potency, µM (top dose mostly 114 µM), without a hit: at the highest dose activity change, negative = inhibition, actives largely listed as inhibitors; hit rate 0.35% among 390,000; AID 588795; also: % is scaled to controls: 0 for no effect and ±100 for the full control effect; nearly all actives have a fitted effect of over 65% in size
Target sequence (P39748 whole entry, looked up): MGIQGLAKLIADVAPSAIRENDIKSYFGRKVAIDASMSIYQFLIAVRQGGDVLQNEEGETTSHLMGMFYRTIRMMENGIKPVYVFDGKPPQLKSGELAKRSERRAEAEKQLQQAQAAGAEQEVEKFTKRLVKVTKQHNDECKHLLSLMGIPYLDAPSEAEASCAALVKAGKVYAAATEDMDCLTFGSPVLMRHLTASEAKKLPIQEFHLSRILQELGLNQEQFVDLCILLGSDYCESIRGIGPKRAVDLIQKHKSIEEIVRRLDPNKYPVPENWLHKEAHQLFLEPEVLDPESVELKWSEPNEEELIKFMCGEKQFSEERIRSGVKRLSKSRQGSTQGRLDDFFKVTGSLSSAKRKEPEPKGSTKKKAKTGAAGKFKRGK
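Enzyme 10 nM, 15 min RT preincubation with compound; start with substrate 50 nM final; reads at 0 and 15 min; qHTS titration, four-parameter Hill fit.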
POLB inh – blocks human DNA polymerase beta activity; P06746; Pol beta primer extension/strand displacement, fluorescence kinetic; Potency, µM (titrated, usually from 114 µM), without a hit: at the highest dose activity change, negative = inhibition, hits mostly inhibitors; hit rate 1.3% among 340,000; AID 485314; also: % is scaled to controls: 0 for no effect and ±100 for the full control effect
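Preincubation: enzyme (10 nM) with compound, 15 min, RT. Reaction: substrate added to 50 nM final. Reads: 0 and 10 min. Analysis: normalized, Hill fit.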
POLH inh – blocks human DNA polymerase eta activity; Q9Y253; recombinant Pol eta, fluorescent DNA replication assay; Potency, µM (highest dose often 114 µM), inactives show at the highest dose activity change, negative = inhibition, most hits filed as inhibitors; hit rate 1.2% among 390,000; AID 588591; also: % is scaled to controls: 0 for no effect and ±100 for the full control effect
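Pol eta at 10 nM preincubated with compounds 15 min at room temperature; reaction started with fluorescent substrate (50 nM final) and read kinetically at 0 and 10 min.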
POLI inh – inhibitors of human DNA polymerase iota. Q9UNA4. Pol iota fluorescent replication assay, 10 min. Potency, µM (top dose mostly 115 µM), inactives show at the top dose activity, negative = inhibition, actives largely listed as inhibitors. hit rate 1% among 390,000. AID 588590
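Fluorescent replication assay read twice, at 0 min and 10 min after adding 50 nM (final) substrate. Enzyme (10 nM) and compounds were first incubated 15 min at room temperature; enzyme-free buffer wells were negative controls.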
POLK inh – blocks human DNA polymerase kappa activity. Q9UBT6. hit rate 0.53% among 400,000. Potency, µM (doses to about 107 µM), inactives show at the top dose activity, negative = inhibition, hits mostly inhibitors. purified Pol kappa, fluorescent DNA synthesis assay, 10 min; also: % is scaled to controls: 0 for no effect and ±100 for the full control effect
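First, compounds were pin-transferred onto 10 nM Pol kappa. After 15 min at room temperature, substrate was added to 50 nM final. Fluorescence was then measured kinetically at 0 and 10 min.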
WRN inhibitor – WRN helicase (human) inhibition. Potency, µM (series often up to 114 µM), for the others: at the top dose activity change, negative = inhibition, most hits filed as inhibitors. hit rate 0.46% among 360,000. WRN helicase unwinding, fluorescent forked duplex, kinetic. Q14191; also: % is scaled to controls: 0 for no effect and ±100 for the full control effect; nearly all actives have a fitted effect of over 55% in size
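Enzyme (20 nM final) and test compound sit together 15 min at room temperature before substrate addition. Substrate is a single-forked duplex oligonucleotide (100 nM) labelled with fluorophore and quencher, with 2 mM ATP; helicase unwinding raises red fluorescence, read kinetically.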
FEN1 inh-2 – confirmation of human FEN1 inhibitors. hit rate 79% among 880. FEN1 flap cleavage, TAMRA/BHQ2 fluorogenic DNA substrate. Potency, µM, usual class: inhibitors. shares compounds with FEN1 inh-1; also: nearly all actives have a fitted effect of over 60% in size
The depositor's hits bear a star; u = inconclusive; x = no result shown; [ ] = remark or other dose. Calls follow the shape of the dose curve; as a rule, active = well fitted curve in the direction sought with a large enough effect; inconclusive = small, poorly fitted or top-dose-only effect, or another doubt; inactive = no such curve, though single readings can be large; an effect the other way counts as inactive or inconclusive. Potency is read from the fitted curve at half-maximal effect.

SMILES	FEN1 inh-1	POLB inh	POLH inh	POLI inh	POLK inh	WRN inhibitor	FEN1 inh-2
NS(=O)(=O)c1ccc(N=Nc2c(O)c(C(=O)O)cc3ccccc23)cc1	u	35.5µM*	39.8µM*	u	-8.7%	-9.2%[11.6 µM]	u
CC(=O)N1CCc2cc(CNS(=O)(=O)c3ccc(Cl)s3)ccc21	13.1%	0.2%	8.3%	-2.0%	-5.0%[60.1 µM]	x	x
CCOC(=O)C1=C(O)C(=O)C(C(=O)OCC)C1 (centres undefined)	4.47µM*	x	-16.3%	11.8%	0.3%	5.3%	8.49*
COc1cc(C(=O)NC2CCN(C)CC2)ccc1Nc1ncc2c(n1)N(C1CCCCC1)CCC(=O)N2C	u	x	-24.3%	u	-22.7%	-23.0%	37.9*
c1ccc(Nc2ncncc2-c2ccc3c(c2)OCO3)cc1	x	x	x	x	-4.5%[60.1 µM]	x	x
FC(F)(F)c1ccccc1-c1cc(NCCN2CCOCC2)ncn1	x	x	x	x	-6.9%[60.1 µM]	x	x
Cc1ccc2nc(Cl)c3cc(C(=O)NCCCN4CCCC4)sc3c2c1	22.4µM*	-3.9%	-2.6%	-12.5%	4.2%	37.1%	47.8*
CCOC(=O)CN1C(=O)S/C(=C/c2cccc([N+](=O)[O-])c2O)C1=O	1.8%	-22.9%	-12.6%	3.8%	-4.0%	-2.1%[57.1 µM]	x
NC1CCN(c2c(F)cc3c(=O)c(C(=O)O)cn(C4CC4)c3c2Cl)C1 (centres undefined)	31.6µM*	u	-5.7%	0.9%	11.5%	-3.5%[11.6 µM]	u
O=C(CSc1nc(C2CC2)nc2ccccc12)Nc1ccccc1	-12.6%	5.8%	5.5%	7.8%	-5.7%	-3.9%	x
O=C(OCc1nnc(-c2ccccc2)o1)c1ccc([N+](=O)[O-])s1	u	x	56.2µM*	u	-33.2%	30.6%	4.78*
CC1(C)C(=O)Nc2ccccc2N1C(=O)COC(=O)c1ccc([N+](=O)[O-])o1	20µM*	x	u	-10.6%	-29.5%	-29.4%	19*
O=C(NCCc1ccccc1)C(c1ccncc1)N(C(=O)c1csnn1)C1CC1 (centres undefined)	-4.5%	15.9%	8.1%	8.3%	5.5%	6.5%	x
CCSC(=O)N1CCN(/[N+]([O-])=N/Oc2ccc([N+](=O)[O-])cc2[N+](=O)[O-])CC1	-11.6%	x	x	u	0.7%	x	x
Nc1ccc2nc(-c3cc(Cl)c(N)c(Cl)c3)[nH]c2c1	50.1µM*	u	u	-11.2%	u	u	u
CC(=O)N1c2ccc(S(=O)(=O)NCC3CCC(C(=O)Nc4cc(C)ccc4C)CC3)cc2CC1C (centres undefined)	1.3%	17.6%	-9.2%	-12.5%	4.8%	x	x
CN(C)CCNc1ccc2nnn3c4ccc(O)cc4c(=O)c1c23	12.6µM*	x	u	u	-42.1%	22.6%[11.6 µM]	8.49*
O=C(COC(=O)c1ccc([N+](=O)[O-])o1)NCc1ccccc1	u	x	50.1µM*	u	-24.1%	-19.9%	13.5*
O=C1CN=C(Nc2ccccc2)N1Cc1cccs1	12.7%	18.9%	-16.0%	u	-2.0%	7.1%	x
CC1CCCC(C)N1C(=O)COC(=O)c1ccc([N+](=O)[O-])o1 (centres undefined)	u	x	50.1µM*	50.1µM*	-12.5%	-2.7%	15.1*
COC(=O)c1c(NC(=O)COC(=O)c2ccccc2O)sc2c1CCCCC2	6.1%	-7.2%	-3.6%	92.2%	0.6%	2.2%[57.1 µM]	x
COc1ccc(Cn2nnnc2CN(Cc2cc3cc(C)ccc3[nH]c2=O)C2CCCC2)cc1	-16.3%	11.7%	-9.1%	19.1%	-6.4%[60.1 µM]	-2.9%	x
Cn1c(N)c(C(=O)CSc2nnc(-c3c[nH]c4ccccc34)n2C2CC2)c(=O)[nH]c1=O	20µM*	x	u	39.8µM*	-38.4%	u	42.6*
CC(C)(C)/C(O)=C/c1nc2cc(Cl)ccc2oc1=O	28.2µM*	3.8%	-7.3%	4.7%	-18.9%	-10.1%	12*
C=C1NN(C(C)C(=O)O)C(=O)N1c1ccc(OCc2ccccc2)cc1 (centres undefined)	15.9%	x	x	13.6%	2.5%	x	x
